PubChem BioAssay AID1159580 (chemical genetic matrix, 2015)
Values joined by “and” are separate entries in the source; they are usually repeats but may differ in a detail not shown here. Equal entries are not always repeated. The campaign covered roughly 5,500 compounds. About 2,000 (36%) were called active. Not shown: some 18% with an inconclusive outcome. Cut-off read from the data, not from the text of the source: active = normalized growth mostly below about 0.91 (no sharp cut-off); inconclusive = no clear call, values can overlap the other calls; inactive = mostly above about 0.92. The list shows a part of the results. Where a SMILES comes first, the peptide text is derived from it. [ ]: non-standard residue; d: D form. Orn = NCCC[CH](N)C(=O)O

Assay: chemical genetic growth profiling, strain panel (AID 1159580);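 note: tested at 20 µM; growth read once vehicle control cultures reached saturation at 30 °C; 1 = growth at the plate median or of vehicle wells; lower values mean less growth of the strain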
Conditions: S. cerevisiae deletion strains, growth OD

Measured: normalized growth

CC(C)CC1NC(=O)C(CCCN)NC(=O)C(C(C)C)NC(=O)C2CCCN2C(=O)C(Cc2ccccc2)NC(=O)C(CC(C)C)NC(=O)C(CCCN)NC(=O)C(C(C)C)NC(=O)C2CCCN2C(=O)C(Cc2ccccc2)NC1=O (stereo unspecified) (cyclo(FPV[Orn]LFPV[Orn]L); configuration not given here)
active: locus YDL185W, strain tfp1, hits give low values 0.249 | locus YDL192W, strain arf1, hits give low values 0.104 | locus YDR137W, strain rgp1, hits give low values 0.307 | locus YDR195W, strain ref2 0.363 | locus YER155C, strain BEM2 (second series), hits give low values 0.775 | locus YIL073C, strain SPO22, hits give low values 1.52 [resistant]
inactive: locus YAL013W, strain DEP1, hits give low values 1.01 | locus YAL021C, strain ccr4, hits give low values 0.995 | locus YAL026C, strain drs2, hits give low values 0.911 | locus YAL030W, strain snc1, hits give low values 1.03 | locus YBL061C, strain skt5, hits give low values 1.02 | locus YBR009C, strain hhf1, hits give low values 1.01 | locus YBR021W, strain FUR4, hits give low values 0.931 | locus YBR023C, strain chs3, hits give low values 1.01 | locus YBR171W, strain sec66, hits give low values 1.07 | locus YBR229C, strain ROT2, hits give low values 1.01 | locus YBR231C, strain swc5, hits give low values 0.934 | locus YBR279W, strain paf1, hits give low values 1.02 | locus YCL011C, strain gbp2, hits give low values 1.02 | locus YCL016C, strain dcc1, hits give low values 1 | locus YCL029C, strain bik1, hits give low values 0.986 | locus YCL061C, strain MRC1, hits give low values 1.03 | locus YCL069W, strain vba3, hits give low values 1.03 | locus YCR088W, strain abp1, hits give low values 1.03 | locus YDL005C, strain med2, hits give low values 1.02 | locus YDL035C, strain GPR1, hits give low values 0.992 | locus YDL040C, strain nat1, hits give low values 1.02 | locus YDL074C, strain BRE1, hits give low values 0.964 | locus YDL101C, strain DUN1, hits give low values 1 | locus YDL134C, strain PPH21, hits give low values 1.01 | locus YDR001C, strain nth1, hits give low values 1.03 | locus YDR069C, strain doa4, hits give low values 0.905 | locus YDR101C, strain arx1, hits give low values 0.998 | locus YDR150W, strain NUM1, hits give low values 1.02 | locus YDR159W, strain sac3, hits give low values 1.02 | locus YDR162C, strain NBP2, hits give low values 1.01 | locus YDR297W, strain sur2, hits give low values 1.03 | locus YDR318W, strain mcm21, hits give low values 1.01 | locus YDR334W, strain swr1, hits give low values 1.02 | locus YDR335W, strain msn5, hits give low values 1.05 | locus YDR388W, hits give low values 0.989 | locus YDR392W, strain spt3, hits give low values 0.963 | locus YDR502C, strain sam2, hits give low values 0.997 | locus YEL003W, strain gim4, hits give low values 1.01 | locus YEL037C, strain rad23, hits give low values 1.04 | locus YEL061C, strain CIN8 (second series), hits give low values 1.04 | locus YEL061C, strain CIN8, hits give low values 1.02 | locus YER015W, strain faa2, hits give low values 1.01 | locus YER016W, strain bim1, hits give low values 1.03 | locus YER110C, hits give low values 0.987 | locus YER111C, strain swi4, hits give low values 1.05 | locus YER155C, strain BEM2, hits give low values 0.991 | locus YER167W, strain BCK2, hits give low values 1.02 | locus YFR010W, strain ubp6, hits give low values 1.01 | locus YGL078C, strain dbp3, hits give low values 0.993 | locus YGL167C, strain pmr1, hits give low values 1.04 | locus YGL173C, strain kem1, hits give low values 1.02 | locus YGL227W, strain vid30, hits give low values 1.05 | locus YGL240W, strain doc1, hits give low values 0.992 | locus YGL248W, strain PDE1, hits give low values 1.01 | locus YGL253W, strain hxk2, hits give low values 1.03 | locus YGR078C, strain PAC10, hits give low values 1.07 | locus YGR135W, strain pre9, hits give low values 0.981 | locus YGR229C, strain SMI1, hits give low values 0.844 | locus YGR252W, strain gcn5, hits give low values 0.924 | locus YHR013C, strain ard1, hits give low values 1.1 | locus YHR027C, strain rpn1, hits give low values 1.05 | locus YHR030C, strain SLT2, hits give low values 1 and 0.948 | locus YHR079C, strain IRE1 (second series), hits give low values 1.01 | locus YHR079C, strain IRE1, hits give low values 0.993 | locus YHR094C, strain hxt1, hits give low values 1.01 | locus YHR129C, strain ARP1, hits give low values 1.02 | locus YHR142W, strain chs7, hits give low values 1.02 | locus YIL066C, strain RNR3, hits give low values 0.999 | locus YIL125W, strain kgd1, hits give low values 1 | locus YIR030C, strain dcg1, hits give low values 1 | locus YJL092W, strain hpr5, hits give low values 1.04 | locus YJL095W, strain BCK1 (second series), hits give low values 1.02 | locus YJL095W, strain BCK1, hits give low values 0.965 and 0.972 | locus YJL115W, strain asf1, hits give low values 1.07 | locus YJL129C, strain trk1, hits give low values 1.01 | locus YJL134W, strain LCB3, hits give low values 1.01 | locus YJL154C, strain vps35, hits give low values 1.01 | locus YJL164C, strain tpk1, hits give low values 1.03 | locus YJL166W, strain qcr8, hits give low values 1.02 | locus YJL168C, strain set2, hits give low values 1 | locus YJL187C, strain SWE1 (second series), hits give low values 0.992 | locus YJL187C, strain SWE1, hits give low values 1.04 | locus YJR043C, strain POL32, hits give low values 0.983 | locus YJR066W, strain TOR1, hits give low values 0.935 | locus YJR075W, strain HOC1, hits give low values 1.01
